Rows were chosen to be rich in hits. Some 5.9% of all compounds tested hit in one or more screens of this group.
HSF1 activator: increases HSF-1 driven luciferase reporter signal | activation, % at 9 µM | NIH3T3-HGL HSF-1 luciferase reporter, MG132, 8 h; 100% = twice DMSO control signal | 300,000 tested, 1.7% active | AID 504408;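 active = mean replicate activation of at least 50% with a set share of replicates each reaching 50%; inconclusive = only one of those two conditions met; inactive = mean below 50% and too few replicates reaching it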;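 note: 0% = median of the neutral control wells and 100% = twice that signal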
GAA850 FXN act: activators of GAA850 frataxin (FXN) promoter; activation, % at 6 µM; 360,000 tested, 0.56% active; HEK293 lucGAA850 FXN promoter luciferase reporter, 24 h; percent of 10 µM SAHA response; AID 540364;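 active = activation above the average of all compounds screened plus 3 SD, cutoff fixed separately per campaign, cut at about 7.5% in these data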;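 note: 0% = DMSO wells and 100% = 10 µM SAHA wells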
HSP90 refold inh: inhibitors of HSP90 luciferase refolding in rabbit reticulocyte lysate; luciferase refolding luminescence, 3 h; inhibition, % at 5.6 µM; 290,000 tested, 0.91% active; AID 1789;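 active = inhibition above the screen-wide mean plus 3 SD, computed separately per campaign, cut at about 16% in these data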;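 note: 0% = DMSO wells and 100% = 60 µM geldanamycin wells; inhibitors lower the luminescence because luciferase stays unfolded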
HSF1 inhib: HSF1 inhibition; NIH3T3-HGL HSE-luciferase, MG132-induced, luminescence 8 h; hits give low values; AID 2098; 300,000 tested, 0.77% active; activity change, negative = inhibition, % at 7.5 µM (by protocol);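 active = more than half of replicate wells show activity change below -50%, luminescence cut by over half; inconclusive = some wells, but at most half, below -50%; inactive = no replicate well below -50%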;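 note: luciferase reports HSF-1 transcriptional activity via heat shock element; 0% = median of DMSO wells and -100% = zero luminescence signal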
AHR act: human AHR activation | activation, % at 5 µM | AHR-responsive luciferase reporter cells, luminescence | AID 2796 | P35869 | 320,000 tested, 2.5% active; in the data active = activation above about 47%;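 note: 0% = vehicle wells and 100% = reference agonist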
DAX1 inh: NR0B1 (DAX1) inhibition; P51843; HEK293 Gal4-DAX1 luciferase reporter, luminescence; inhibition, % at 6.75 µM; 340,000 tested, 0.99% active; AID 504766;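 active = inhibition above the mean over all tested compounds plus 3 SD, cut at about 4.2% in these data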;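 note: 0% = DAX1-transfected cells with DMSO and 100% = empty-vector control cells with DMSO; inhibition shows as a rise in luminescence from relieved DAX1 repression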
Target sequence (P51843 207-470 limits assumed): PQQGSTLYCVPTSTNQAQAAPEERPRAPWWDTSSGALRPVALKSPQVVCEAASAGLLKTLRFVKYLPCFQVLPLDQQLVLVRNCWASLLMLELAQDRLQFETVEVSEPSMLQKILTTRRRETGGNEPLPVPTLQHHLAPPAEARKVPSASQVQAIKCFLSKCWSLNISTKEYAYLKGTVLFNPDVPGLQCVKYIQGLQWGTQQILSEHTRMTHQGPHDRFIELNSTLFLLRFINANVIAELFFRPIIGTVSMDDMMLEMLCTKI
AHR act confirm: confirmation of human aryl hydrocarbon receptor activators; 2,300 tested, 87% active; human cells, AHR-responsive luciferase reporter, luminescence; AID 2845; activation, % at 9 µM; shares compounds with AHR act; in the data active = activation above about 49%;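 note: HepG2 hepatoma cells carrying a DRE-driven firefly luciferase reporter; 0% = vehicle wells and 100% = reference agonist wells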
PXR counter: PXR activation, counter-screen for AHR activators | cell-based PXR reporter, luciferase luminescence | 2,300 tested, 88% active | shares compounds with AHR act | activation, % at 11.6 µM; in the data active = activation above about 11%;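 note: human hepatoma DPX-2 cells expressing full-length human PXR; 0% = DMSO and 100% = reference agonist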
Target sequence (O75469 whole entry, looked up): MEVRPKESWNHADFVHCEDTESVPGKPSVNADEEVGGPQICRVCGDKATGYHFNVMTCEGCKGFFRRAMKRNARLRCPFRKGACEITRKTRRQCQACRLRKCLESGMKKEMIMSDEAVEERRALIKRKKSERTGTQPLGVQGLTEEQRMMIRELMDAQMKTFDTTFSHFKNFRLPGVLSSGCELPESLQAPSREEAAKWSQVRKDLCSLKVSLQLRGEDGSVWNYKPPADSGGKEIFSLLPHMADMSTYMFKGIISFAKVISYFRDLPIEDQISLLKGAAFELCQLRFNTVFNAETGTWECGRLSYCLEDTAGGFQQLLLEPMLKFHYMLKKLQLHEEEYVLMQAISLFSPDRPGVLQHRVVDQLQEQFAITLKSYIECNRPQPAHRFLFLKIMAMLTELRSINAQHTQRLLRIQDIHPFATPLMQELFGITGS
The depositor's hits bear a star; ? = inconclusive; . = no result shown.

SMILES	HSF1 activator	GAA850 FXN act	HSP90 refold inh	HSF1 inhib	AHR act	DAX1 inh	AHR act confirm	PXR counter
CC(C)CNC(=O)CC(=O)N/N=C/c1ccc(Br)cc1	.	1.9	1.1	.	3.6	-0.4	.	.
CCOc1ccc(Nc2nc3ccccc3n3nnnc23)cc1	-9.3	2.3	-2.0	-11.8	132.3*	0.2	84.8*	15.5*
O=C(COC(=O)Cc1c(F)cccc1Cl)Nc1ccc2[nH]c(=O)[nH]c2c1	.	0.3	.	.	-1.8	1.7	.	.
Cc1ccccc1C(=O)NC(=S)NCCc1ccccc1	2.8	3.6	-3.0	11.0	85.8*	-0.9	103.7*	26.9*
Cc1nc(NC(=O)c2ccco2)sc1-c1csc(Nc2ccc(Cl)cc2Cl)n1	9.8	0.8	8.7	2.5	87.7*	-0.7	74.9*	25.8*
Cc1ccc(-c2cc(-c3ccccc3C)[nH]n2)c(O)c1	.	6.2	1.6	.	101.5*	2.5	136.0*	18.1*
O=S(=O)(/N=C(/Nc1nccs1)c1ccc(F)cc1)c1ccccc1	.	-0.8	.	.	-1.6	0.1	.	.
CCOC(=O)C1CCN(C(C(=O)Nc2ccc3c(c2)OCCO3)c2ccccc2)CC1 (stereo not given)	17.3	-0.3	6.0	7.8	-0.3	2.5	.	.
O=C(/C(=C\c1ccccc1)c1nc2ccccc2[nH]1)c1ccc(Cl)cc1	44.7	-4.7	-0.4	27.7	80.4*	0.1	16.0	117.0*
CCOc1ccc(C(=O)N2CCc3ccccc32)cc1	30.4	3.4	-4.3	13.7	3.5	1.4	.	.
CCOC(=O)c1oc2ccccc2c1N	0.4	4.4	0.4	3.3	82.2*	1.9	122.4*	.
Cn1c(=O)cc(SCC(=O)N2CCCC2)c2ccc(Cl)cc21	26.1	-0.9	3.1	1.3	12.7	0.2	.	.
CS(=O)(=O)Nc1cccc(-c2cnc3ccccc3n2)c1	20.5	4.7	-1.0	10.7	87.8*	4.3*	119.8*	8.0
O=C(N/N=C/c1ccc([N+](=O)[O-])o1)c1cc2ccccc2o1	19.4	-2.1	5.1	9.4	9.6	-4.5	.	.
CN(C(=O)COC(=O)Cc1ccc(Cl)cc1)C1CCCCC1	.	1.4	.	.	-1.0	-0.1	.	.
CC1=C([N+](=O)[O-])C(c2ccc3c(c2)OCO3)N(C)C(=O)N1C (stereo not given)	-1.9	-0.4	-0.2	-3.3	1.8	-0.2	.	.
CCOC(=O)c1oc2ccccc2c1NC(=O)COC	10.9	2.3	0.0	-8.2	88.8*	-0.1	104.3*	14.9*
COc1ccccc1NC(=O)c1sc2ncn(Cc3ccccc3C)c(=O)c2c1C	-12.8	-1.5	1.8	-5.2	27.6	-0.9	.	.
COc1ccccc1-n1c(SCC(=O)NCC2CCCO2)nc2c([nH]c3ccccc32)c1=O (stereo not given)	4.2	-3.6	-0.8	-1.8	90.1*	1.4	127.2*	164.5*
O=C(O)CN1C(=O)/C(=C\c2ccccc2OCc2ccc(Cl)cc2Cl)SC1=S	-70.2	-11.4	4.6	-66.5*	81.7*	-3.6	58.7*	28.9*
Fc1ccccc1-c1nc(-c2ccc(Br)o2)no1	45.4	0.3	3.6	37.2	101.8*	2.0	142.6*	31.3*
Cc1cc(C(=O)N2CCc3c([nH]c4ccccc34)C2c2cccc(Cl)c2)nn1C (stereo not given)	15.9	3.0	0.8	11.4	41.0	0.6	.	.
C[C@@H]1Cn2cnc(C(=O)NCc3ccc(CNC(=O)OC(C)(C)C)cc3)c2C(=O)N1	.	2.3	.	.	.	2.2	.	.
N#CCCSC(=S)C1CCCC1=N (stereo not given)	.	1.0	.	.	.	0.9	.	.
O=C(CSc1nc2ncc(Br)cc2[nH]1)c1cccc([N+](=O)[O-])c1	23.3	-0.5	3.8	18.7	92.1*	-0.1	67.3*	98.4*
SMILES	HSF1 activator	GAA850 FXN act	HSP90 refold inh	HSF1 inhib	AHR act	DAX1 inh	AHR act confirm	PXR counter
Cc1ccc2nc(-c3ccncc3)[nH]c2c1	32.5	6.7	2.0	2.0	133.6*	4.0	87.0*	21.5*
COc1ccc(CNC(=O)c2c(C)nc3ccccn23)cc1	5.2	1.1	2.1	1.2	7.8	-0.4	.	.
Cc1occc1C(=O)N/N=C/c1c[nH]c2ccccc12	37.0	1.2	4.5	38.8	123.2*	4.2	111.6*	23.4*
CN(CCO)c1c2c(nc3cc(-c4cccc(F)c4)nn13)CCCC2	9.9	6.7	1.9	13.1	89.1*	1.4	91.9*	64.2*
COc1ccc(CC(=O)NC(c2ccccc2)c2ccc(C)cc2)c(OC)c1 (stereo not given)	16.9	-0.3	-1.7	-0.5	-0.9	-0.4	.	.
c1ccc(C2=Nc3c(ccc4ccccc34)C(c3ccncc3)=NN2)cc1	.	-0.9	-0.2	.	80.2*	0.0	109.9*	46.1*
O=C(Nc1ccccc1)N1CCC(=S)Nc2ccccc21	-1.2	1.2	2.5	-10.2	0.2	-1.3	.	.
Cc1ccc(C(=O)c2oc3ccccc3c2N)cc1	24.9	5.0	-2.5	10.1	112.9*	2.2	137.7*	22.1*
C[C@@H]1CN([C@@H](C)CO)C(=O)CCCn2nncc2CO[C@H]1CN(C)C	.	-0.7	.	.	.	0.1	.	.
COc1ccc(O)c(-c2cc(-c3ccc(F)cc3)n[nH]2)c1	15.7	4.5	1.9	11.8	95.6*	2.1	159.0*	15.0*
O=C(N/N=C/c1c[nH]c2ccccc12)c1cc(Cl)ccc1O	1.4	2.7	-0.3	-0.6	148.5*	1.5	113.4*	4.5
O=C(N/N=C/c1ccc(-c2ccccc2[N+](=O)[O-])o1)c1cncc(Br)c1	5.2	0.9	13.4	2.1	83.3*	-1.4	76.2*	.
Cc1nn(Cc2ccccc2Cl)c2sc(C(=O)NC(C)(C)C)cc12	1.4	0.8	-6.2	-5.8	15.4	-2.6	.	.
C=C1c2cc3c(cc2NC(=S)N1Cc1ccccc1)OCO3	6.7	1.3	-2.0	7.2	86.5*	.	64.5*	144.9*
O=C(c1ccc(Cl)cc1)C1CCN(C(=O)c2ccccc2F)CC1	.	1.1	.	.	.	-0.8	.	.
CCC(C)C(=O)Nc1nc(C)c(-c2csc(Nc3ccccc3OC)n2)s1 (stereo not given)	6.1	-0.6	3.3	2.6	109.9*	1.2	84.6*	51.0*
C=CCn1c(O)c(N=NC(=S)Nc2cccc(C)c2)c2ccccc21	-27.2	4.3	-1.3	-18.1	122.9*	-2.1	78.3*	59.1*
COc1ccc2c(c1)[nH]c1c(=O)n(Cc3ccccn3)cnc12	3.1	0.6	-1.2	0.2	12.2	2.5	.	.
CCOCC(=O)Nc1ccccc1C(=O)N1CCOCC1	8.9	0.8	2.3	-8.4	1.9	0.4	.	.
Cc1ccccc1-c1nc(S(=O)(=O)c2ccccc2)c(NCCN2CCOCC2)o1	.	1.3	.	.	.	0.0	.	.

High-throughput results as filed in PubChem BioAssay.
